In the library only some 2.6% were active in any assay of this set; here they are far more common.
KKLEB cytotox = CF airway cell cytotoxicity counter-screen; KKLEB CF airway cells viability, ATPlite luminescence, overnight; stronger effect = lower value; cells stimulated with P. aeruginosa culture filtrate; activity change (cytotoxicity), % at 5 µM; 360,000 tested, 0.36% active; AID 602141;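 active means corrected activity change at or below -50% at 5 µM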
TWEAK-Fn14 inh = TWEAK-Fn14 signaling inhibition; TWEAK-stimulated Fn14 reporter cells, luciferase luminescence, 8 h; 360,000 tested, 2% active; inhibition, % at 10 µM; in the data active means inhibition above about 50%
LGR2 inh = Drosophila LGR2 receptor signaling inhibition | HEK293 LGR2, CRE-luciferase, bursicon-stimulated, 4 h | inhibition, % at 9.99 µM | 380,000 tested, 0.35% active | AID 720647;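 active means drop in luminescence signal, shown as inhibition above about 50% in the replicate tests, limit read from the data, passing the limit was not always enough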;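 further: agonist challenge used bursicon conditioned medium at about half maximal strength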
CF NFkB block = cystic fibrosis NF-kB activation inhibition. inhibition, % at 5 µM. KKLEB NF-kB-GFP reporter, PAF-induced, GFP fluorescence overnight. AID 588850. 360,000 tested, 0.86% active;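 active means at least 50% inhibition at 5 µM, scaled per plate between neutral and stimulator controls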;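 further: PAF is a Pseudomonas aeruginosa culture filtrate used as stimulus; plate controls were PAF-stimulated DMSO wells for no effect and unstimulated DMSO wells for full effect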
EWS-Fli inh = EWS/Fli transcriptional activity inhibition. 350,000 tested, 0.67% active. inhibition, % at 12.6 µM. AID 651661. A673 NR0B1-luciferase reporter, viability-normalised;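 active means mean inhibition of at least 50% after viability correction, with every replicate also passing that limit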;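 further: firefly luciferase signal divided by Alamar Blue viability fluorescence both relative to DMSO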
TROY NFkB inh = blocks TROY-dependent signaling in reporter cells. 360,000 tested, 0.98% active. inhibition, % at 10 µM. Q293 LMP1-TROYcd NF-kB luciferase reporter, 4 h;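 active means compounds whose plate-normalised and pattern-corrected inhibition of the luciferase reporter signal at the single screening dose is 50% or more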
Numbers without * were called inactive; · = no result shown.

SMILES | KKLEB cytotox | TWEAK-Fn14 inh | LGR2 inh | CF NFkB block | EWS-Fli inh | TROY NFkB inh
N#C[C@@H]1[C@@H](c2ccc(C3=CCCC3)cc2)[C@@H](CO)N1c1nc(-c2ccccc2)cs1 | · | · | -8 | · | -10 | ·
CCN1/C(=C\c2ccc3cc(C)ccc3[n+]2CC)Sc2cc(C)c(C)cc21 | -12 | 64* | 34 | -65 | 57* | 45
C/C=C/c1ccc([C@@H]2[C@@H](CO)N(C(=O)CN(C)C)C23CN(C(=O)C2CCCCC2)C3)cc1 | · | · | 9 | · | -2 | ·
CC=Cc1ccc2n(c1=O)C[C@H]1[C@H](CO)[C@@H](C(=O)NCC(F)(F)F)[C@@H]2N1C(C)=O (mixture of isomers) | · | · | -4 | · | -2 | ·
CN(C)c1ccc(C=c2c3ccccc3n3c2cc(-c2ccccc2)[n+]3C)cc1 | -22 | 97* | 91* | -145 | -10 | 53*
O=C(c1ccc(-c2nnc(-c3ccccc3)o2)cc1)N1CCCCCC1 | -7 | 57* | · | 6 | · | 30
COC(=O)C1CCN(c2cc(=O)n(C3CCCCC3)c(=O)[nH]2)CC1 | 3 | 95* | · | -6 | · | ·
Cc1ccccc1S(=O)(=O)N[C@H]1CC[C@@H](CCNS(=O)(=O)c2cccc(F)c2)O[C@@H]1CO | · | · | 10 | · | 5 | ·
COCCNC(=O)C[C@H]1CC[C@@H]2[C@@H](COc3ccc(NC(=O)C4CCCC4)cc3C(=O)N2C)O1 | · | · | -17 | · | -5 | ·
CCCn1cnc2cc(NCc3ccc(Br)cc3)ccc21 | 0 | 19 | -103 | 4 | -93 | 38
Cc1ccc(NC(=O)c2ccc(C)cc2)cc1 | -9 | 59* | 48 | -15 | -16 | 4
Cc1oc(-c2ccoc2)nc1CN(CC1CCC(=O)N1)C(C)C (stereo not given) | -21 | 1 | · | 12 | 3 | 6
CCOC(=O)N(C)C[C@@H]1OCc2ccccc2-c2ccccc2C(=O)N([C@@H](C)CO)C[C@@H]1C | · | · | 0 | · | -11 | ·
COCC(=O)N[C@@H]1CC[C@H](CC(=O)NCc2ccccc2OC)O[C@H]1CO | · | · | -5 | · | -4 | ·
COc1cccc(C(=O)Nc2nc(-c3ccc(S(=O)(=O)N4CCOCC4)cc3)cs2)c1 | -13 | 70* | · | -5 | · | 64*
CCc1cc(-c2[nH]ncc2-c2ccc([N+](=O)[O-])cc2)c(O)cc1OC | -6 | 39 | · | 36 | · | 44
Nc1c(N(CCC2=CCCCC2)C(=O)COc2ccc(F)cc2Cl)c(=O)[nH]c(=O)n1Cc1ccccc1 | -36 | 42 | -8 | 38 | 58* | 10
COc1ccc(CN(C)C[C@H]2OCCCC[C@@H](C)Oc3ccc(NS(=O)(=O)c4cn(C)cn4)cc3C(=O)N([C@H](C)CO)C[C@@H]2C)cc1 | · | · | 20 | · | -16 | ·
Cc1ccc(N=Cc2cc(Cc3ccccc3Cl)cc([N+](=O)[O-])c2O)c(O)c1 | 6 | 16 | · | 73* | · | 46
CC(=O)NC1=NC(=O)/C(=C/c2cn(C(C)=O)nc2-c2ccccc2)S1 | -5 | 74* | · | 57* | 9 | 43
C[C@H](CO)N1C[C@H](C)[C@H](CN(C)C(=O)Nc2ccc3c(c2)OCO3)Oc2ncc(-c3cccc(C(F)(F)F)c3)cc2C1=O | · | · | 5 | · | 10 | ·
Cc1ccc(-n2nc(C)c3cc(C(=O)O)sc32)cc1 | 0 | 86* | · | -7 | · | ·
NNC(=O)C1COc2cc3ccccc3cc2O1 (stereo not given) | -1 | 8 | 8 | -29 | 4 | 13
C[C@H](CO)N1C[C@H](C)[C@H](CN(C)S(=O)(=O)c2cccs2)Oc2ccc(NC(=O)Nc3ccc(C(F)(F)F)cc3)cc2CC1=O | · | · | 9 | · | 56* | ·
COc1ccc(/C=N/Nc2nc3ccccc3[nH]2)c(OC)c1OC | 5 | 78* | 28 | -26 | -43 | 73*
SMILES | KKLEB cytotox | TWEAK-Fn14 inh | LGR2 inh | CF NFkB block | EWS-Fli inh | TROY NFkB inh
CN(C)c1ccc(-c2ccnc3c2CC(C)(C(=O)NCc2ccccc2)O3)cc1 (stereo not given) | -5 | -2 | 26 | -8 | 61* | 10
O=C(Nc1nnc(-c2ccc(Cl)cc2)o1)C1CCCCC1 | -11 | -4 | -6 | -14 | -8 | -18
CCN=c1scc(-c2ccccc2)n1/N=C/c1ccccn1 | -20 | 92* | · | -43 | · | 77*
COc1cccc(N=c2oc3ccccc3cc2-c2nc3ccccc3[nH]2)c1 | -17 | 75* | · | 4 | · | 2
CCN1CCN(c2ncnc3c2sc(=S)n3-c2ccccc2)CC1 | 2 | -6 | 14 | 1 | 3 | -19
Cc1cc(/C=C2\SC(=S)N(Cc3ccco3)C2=O)c(C)n1-c1ccccc1 | 2 | 62* | 2 | -14 | · | 4
Cc1cc(C(=O)CSc2nnc3ccccn23)c(C)n1-c1ccccc1 | 3 | 101* | 98* | -18 | · | 79*
O=C1OCCC1Sc1nnc(-c2ccc(Cl)cc2Cl)o1 (stereo not given) | -14 | 83* | 74* | 9 | 49 | 52*
O=C(CSc1nnc(SCc2cccc3ccccc23)s1)N/N=C/c1c[nH]c2ccccc12 | -4 | 56* | -17 | 12 | · | -15
CC1=NN(c2nc(-c3ccccc3)cs2)C(=O)C1 | 6 | 66* | · | -15 | · | 55*
Cc1cc(=O)n(C)c2ccccc12 | -24 | 2 | -22 | -4 | 5 | 12
CCOC(=O)c1ccc(NC(=O)c2c(NC(=O)CCC(=O)O)sc3c2CCCCC3)cc1 | 8 | 74* | -23 | -27 | 1 | 33
COc1ccc(CCn2c(SCC(=O)Nc3cc(C)on3)nc3ccccc3c2=O)cc1OC | -79* | 9 | · | 64* | · | 3
CN(C)CCNc1ccc(CO)c2oc3ccc(O)cc3c(=O)c12 | 4 | -53 | 32 | -88 | 55* | -26
Cc1ccc(S(=O)(=O)N2CCN(C(=O)CSc3nccn3C)CC2)cc1 | -4 | -23 | 1 | 7 | 7 | 60*
O=C(O)CCN1C(=O)/C(=C/c2cn(-c3ccccc3)nc2-c2cccs2)SC1=S | 5 | 7 | -27 | -3 | 3 | 35
Cc1ccc(-c2csc(NC(=O)c3cccc(S(=O)(=O)N4CCN(C)CC4)c3)n2)cc1 | -9 | 28 | · | -16 | · | 32
Cc1ccc(NC(=O)c2c3c(nc4ccccc24)CCC3)cc1 | -11 | 5 | 9 | -8 | -5 | 8
Cn1nnnc1Sc1ncnc2scc(-c3ccc(C(F)(F)F)cc3)c12 | -59* | 93* | 93* | 72* | 35 | 55*
O=C(C[C@@H]1C[C@H]2c3cc(NS(=O)(=O)c4ccc(F)cc4)ccc3O[C@H]2[C@@H](CO)O1)NCC1CC1 | · | · | 17 | · | -2 | ·
CC=Cc1ccc2n(c1=O)C[C@@H]1[C@@H](CO)[C@H](C(=O)NCCC)N(C(=O)C3CCOCC3)[C@H]21 (mixture of isomers) | · | · | -4 | · | 5 | ·
C[C@@H]1CN([C@@H](C)CO)C(=O)c2cc(NC(=O)Nc3ccc(C(F)(F)F)cc3)ccc2O[C@@H](C)CCCCO[C@H]1CN(C)CC1CCCCC1 | · | · | · | · | 47 | ·
CCC1CCCCN1C(=O)COc1ccc(F)cc1 (stereo not given) | -2 | -14 | -3 | 3 | -4 | -14
CC(C)(C)NC(=S)Nc1ccc(Nc2ccccc2)cc1 | 14 | 56* | · | -23 | · | -61

From PubChem BioAssay
